# This is a sample that favours compounds with a hit; in the whole collection about 3.2% have one here.
# PrPC surface inh: inhibitors of human cell surface prion protein PrPC, primary screen, cell-based, TR-FRET. Major prion protein (Homo sapiens), P04156. 370,000 compounds, 0.43% hits. inhibition, % at 13.8 µM. AID 720596, 2013. TR-FRET read-out; in the data active = inhibition above about 24%; note: 0% = median of the test wells and 100% = reference compound wells
# Y pestis TopoI: Yersinia pestis topoisomerase I inhibitors, primary screen, biochemical, cleavage product accumulation, plate reader, single point | 360,000 compounds, 0.064% hits | activity, % at 10 µM | AID 504884, 2011 | Y. pestis Topo-I cleavage product accumulation; in the data active = activity above about 50%, passing the limit was not always enough
# GDH-TPI counter: GDH-TPI coupling enzyme inhibitors, primary screen, artefact control for M. tuberculosis FBA inhibitor project, biochemical, absorbance, full deck | GDH-TPI coupled enzyme counterscreen, NADH absorbance | inhibition, % at 4.8 µM | 360,000 compounds, 1.2% hits; in the data active = inhibition above about 30%;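 note: 0% = DMSO wells and 100% = wells lacking the enzyme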
# Mtb FBA inh: Mtb FBA enzyme inhibitors, primary screen, biochemical, fluorescence, strain H37Rv. Fructose-bisphosphate aldolase (Mycobacterium tuberculosis (strain ATCC 25618 / H37Rv)), …. purified M. tuberculosis FBA, fluorescence read-out. inhibition, % at 1 µM. 360,000 compounds, 2.3% hits; in the data active = inhibition above about 27%;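 note: 0% = vehicle and 100% = reference inhibitor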
# TcdB inh: TcdB glycohydrolase inhibitors, primary screen, biochemical, single point, plate reader | Toxin B (Clostridioides difficile), P18177 | TcdB glycohydrolase enzymatic assay | inhibition, % at 9.99 µM | 350,000 compounds, 0.24% hits; in the data active = inhibition above about 10%
# * = called active by the depositor; / = no result given; + = active, no number.
SMILES,PrPC surface inh,Y pestis TopoI,GDH-TPI counter,Mtb FBA inh,TcdB inh
CCS(=O)(=O)N1[C@H](C#N)[C@H](c2ccc(C#CC(C)C)cc2)[C@@H]1CO,/,/,/,/,0
O=C(O)[C@@H]1[C@@H](CO)[C@@H]2Cn3c(ccc(/C=C/c4ccccc4)c3=O)[C@@H]2N1C(=O)c1cnccn1,/,/,/,/,1
COc1ccc(/C=N/Nc2cc(C)nc3ccc(OC)cc23)c(OC)c1,-14,-45,12,144*,1
O=C(/C=C\c1cccs1)c1c(O)ccc2ccc(=O)oc12,-15,-2,36*,-7,/
COc1ccc(C(=O)N/C(=C\c2cn(C)c3ccccc23)C(=O)N2CCN(C)CC2)cc1,-14,5,43*,-1,0
C/C=C/c1ccc2c(c1)O[C@@H](CN(C)C(=O)c1ccccc1F)[C@H](C)CN([C@H](C)CO)S2(=O)=O,/,/,/,/,1
O=c1cc(CN2CCN(C/C=C/c3ccccc3)CC2)c2cc(O)c(-c3ccccc3)cc2o1,-5,0,0,0,/
C=CCn1cc(C(=O)OC)c(=O)c2cc(S(=O)(=O)N3CCC(C)CC3)ccc21,-3,-2,32*,2,/
Cn1ncc(Br)c1C(=O)N/N=C/c1cccc(OC2CSC2)c1,3,20,26,-2,31*
N#Cc1cc2c(=O)n3ccccc3nc2n(Cc2ccco2)c1=NC(=O)c1ccco1,-4,-6,16,168*,-1
Cc1ccsc1/C=N\NC(=O)c1ccc2c(c1)OCO2,-5,0,40*,0,/
CCN1[C@@H]2Cn3c(ccc(-c4cccc(F)c4)c3=O)[C@H]1[C@@H](C(=O)N(C)C)[C@@H]2CO,/,/,/,/,-1
COC(=O)c1ccc(C(=O)OC)c(NC(=S)N2CCCC2)c1,-8,-1,2,3,0
O=C(O)CCn1cc(/C=C\C(=O)c2ccc(Cl)cc2)c(-c2cccc(Br)c2)n1,6,4,38*,1,/
O=C(O)CC1S/C(=N/N=C/c2ccc(-c3ccccc3[N+](=O)[O-])o2)NC1=O (stereo unspecified),-4,-2,40*,-5,/
CC(=O)c1ccc(N2CCN(C(=O)c3ccc4[nH]c(C)c(C)c4c3)CC2)cc1,7,23,35*,5,0
C=C(C)CNC(=S)N/N=C/c1ccc(NC(C)=O)cc1,-3,-2,18,-4,1
COc1ccc(/C=N/NC(=O)c2ccco2)cc1OCc1ccccc1,2,4,40*,-2,0
CCOC(=O)[C@]12Cc3cc(C)ccc3[C@H]1N(C1CCCCC1)C(=O)c1cc(OC)ccc12,38*,/,/,/,0
Cc1c(C)c2ccc(O[C@@H]3O[C@H](CO)[C@@H](O)[C@H](O)[C@H]3O)c(C)c2oc1=O,0,-3,7,23,1
CCCC#Cc1ccc([C@@H]2[C@H]3CN(S(=O)(=O)Cc4ccccc4)CC(=O)N3[C@H]2CO)cc1,/,/,/,/,-21
O=c1[nH]c(=S)c2c(n1-c1ccccc1)CCC2,9,5,35*,-2,2
N#C[C@H]1[C@H](c2ccc(-c3cccc(F)c3)cc2)[C@@H](CO)N1C(=O)NC1CCCCC1,/,/,/,/,-3
COc1ccc2c(c1)C(c1ccc([N+](=O)[O-])cc1)=NNC(c1ccco1)=N2,-18,-4,33*,-1,1
CCCCc1c(O)n2c(nc3ccccc32)[nH]c1=O,3,3,0,-12,/
SMILES,PrPC surface inh,Y pestis TopoI,GDH-TPI counter,Mtb FBA inh,TcdB inh
COc1ccc(N=CC2=C(O)CC(C)(C)CC2=O)cc1,10,-7,42*,0,/
COc1ccc(NC(=O)Nc2ccc3c(c2)[C@@H]2C[C@@H](CC(=O)N(C)C)O[C@@H](CO)[C@@H]2O3)cc1,/,/,/,/,1
C[C@@H]1CN([C@@H](C)CO)C(=O)Cc2cc(NC(=O)C3CCCCC3)ccc2O[C@@H]1CN(C)C(=O)Nc1ccc(F)cc1,/,/,/,/,0
N#Cc1ccc(-c2cccc3nccn23)cc1,8,9,4,178*,0
CC12CN3CC(C)(CN(C1)C3c1ccc(Cl)cc1Cl)C2O (stereo unspecified),0,-4,-2,-1,/
CNC[C@@H]1Oc2ccc(NC(=O)Cc3ccccc3)cc2C(=O)N([C@@H](C)CO)C[C@@H]1C,/,/,/,/,-1
O=C(c1cnc2sccn2c1=O)N(Cc1ccccc1)c1ccccn1,-5,1,33*,0,1
CC1(C)CC(=O)c2sc(NS(=O)(=O)Cc3ccccc3)nc2C1,3,-5,50*,-1,/
COc1ccccc1NC(=O)N(C)C[C@@H]1Oc2ncc(C#CCN(C)C)cc2C(=O)N([C@@H](C)CO)C[C@@H]1C,/,/,/,/,0
CC1(C)OC(=O)C(=CNc2cccc(O)c2)C(=O)O1,9,11,35*,-1,0
C[C@H](CO)N1C[C@H](C)[C@H](CN(C)C(=O)Nc2ccc(C(F)(F)F)cc2)OCCCC[C@H](C)Oc2ccc(NS(=O)(=O)c3ccccc3)cc2C1=O,/,/,/,/,-7
CC[n+]1c(/C=C/N(C)c2ccccc2)oc2ccc(Cl)cc21,-4,4,46*,-5,-3
CCNC(=O)C[C@@H]1CC[C@@H]2[C@H](COC[C@@H](O)CN2C(=O)Nc2cccc(OC)c2)O1,/,/,/,/,1
CCOC(=O)N1CCN(c2ncnc3c2[nH]c2ccc(OC)cc23)CC1,2,3,15,125*,/
O=c1cc(-c2ccc(O)cc2)oc2ccc(O)cc12,-7,-9,37*,4,1
COc1ccc(S(=O)(=O)Nc2ccc3c(c2)C(=O)N([C@@H](C)CO)C[C@@H](C)[C@H](CN(C)C(=O)NC2CCCCC2)OCCCC[C@H](C)O3)cc1,/,/,/,/,0
COc1ccc(S(=O)(=O)Nc2ccc3c(c2)CC(=O)N([C@@H](C)CO)C[C@H](C)[C@@H](CN(C)S(=O)(=O)c2cccs2)O3)cc1,/,/,/,/,0
CCCOc1ccc2[nH]c(C(=O)N/N=C/c3cc(OC)c(OC)c(OC)c3)cc2c1,-2,3,30,4,1
Cc1ccc(S(=O)(=O)c2c(C)nn(C(C)(C)C)c2OC(=O)c2ccco2)cc1,3,37,3,189*,/
CC(C)CC1NC(=O)c2cc3ccccc3cc2-n2c1nc1cc(Cl)ccc1c2=O (stereo unspecified),-1,54*,2,2,0
Cc1ccc2nc(-c3ccc(NC(=O)CN4CCN(c5ccccn5)CC4)cc3)sc2c1,9,-3,30,40*,1
Cc1ccnc(N2C(=O)c3cccc4c([N+](=O)[O-])ccc(c34)C2=O)c1,-33,4,33*,5,0
CCOC(=O)N1CCC(c2cc(=O)n3[nH]c(-c4ccccc4)cc3n2)CC1,-1,2,-8,16,24*
CCCC(=O)Nc1ccc2c(c1)C(=O)N(C)[C@H]1CC[C@@H](CC(=O)NCC3CC3)O[C@@H]1CO2,/,/,/,/,0
CC(=O)c1c(C)[nH]c(C(=O)COC(=O)c2nccnc2N)c1C,-5,3,10,157*,1
CC(C)C#Cc1cnc2c(c1)C(=O)N([C@H](C)CO)C[C@H](C)[C@H](CN(C)C(=O)Cc1ccncc1)O2,/,/,/,/,0
CCCC#Cc1cnc2c(c1)C(=O)N([C@H](C)CO)C[C@@H](C)[C@@H](CN(C)Cc1ccc(C(=O)O)cc1)O2,/,/,/,/,0

# High-throughput results: PubChem, several laboratories
